Assay outcomes deposited in PubChem by several laboratories.
FXN GAA850 act: activators of GAA850 frataxin (FXN) promoter. HEK293 lucGAA850 FXN promoter luciferase reporter, 24 h; percent of 10 µM SAHA response. 0.56% of 360,000 active. activation, % at 6 µM;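 active = activation above the average of all compounds screened plus 3 SD, cutoff fixed separately per campaign, cut at about 7.5% in these data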;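 note: 0% = DMSO wells and 100% = 10 µM SAHA wells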
esBAF inh: SWI/SNF esBAF complex inhibition. 2% of 350,000 active. AID 602393. reporter increase, % at 12.5 µM. mouse ES cells, Bmi1-luciferase knock-in reporter, 24 h; 100% = twice the neutral-well signal; in the data active = activation above about 40%; inconclusive = no clear call, values can overlap the other calls;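 note: 0% = median of the plate's neutral control wells and 100% = double that signal; a rise in the Bmi1 reporter signal indicates esBAF inhibition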
AHR act: activators of human aryl hydrocarbon receptor | AHR-responsive luciferase reporter cells, luminescence | activation, % at 5 µM | P35869 | 2.5% of 320,000 active; in the data active = activation above about 47%;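 note: 0% = vehicle wells and 100% = reference agonist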
Target sequence (P35869 whole entry, looked up): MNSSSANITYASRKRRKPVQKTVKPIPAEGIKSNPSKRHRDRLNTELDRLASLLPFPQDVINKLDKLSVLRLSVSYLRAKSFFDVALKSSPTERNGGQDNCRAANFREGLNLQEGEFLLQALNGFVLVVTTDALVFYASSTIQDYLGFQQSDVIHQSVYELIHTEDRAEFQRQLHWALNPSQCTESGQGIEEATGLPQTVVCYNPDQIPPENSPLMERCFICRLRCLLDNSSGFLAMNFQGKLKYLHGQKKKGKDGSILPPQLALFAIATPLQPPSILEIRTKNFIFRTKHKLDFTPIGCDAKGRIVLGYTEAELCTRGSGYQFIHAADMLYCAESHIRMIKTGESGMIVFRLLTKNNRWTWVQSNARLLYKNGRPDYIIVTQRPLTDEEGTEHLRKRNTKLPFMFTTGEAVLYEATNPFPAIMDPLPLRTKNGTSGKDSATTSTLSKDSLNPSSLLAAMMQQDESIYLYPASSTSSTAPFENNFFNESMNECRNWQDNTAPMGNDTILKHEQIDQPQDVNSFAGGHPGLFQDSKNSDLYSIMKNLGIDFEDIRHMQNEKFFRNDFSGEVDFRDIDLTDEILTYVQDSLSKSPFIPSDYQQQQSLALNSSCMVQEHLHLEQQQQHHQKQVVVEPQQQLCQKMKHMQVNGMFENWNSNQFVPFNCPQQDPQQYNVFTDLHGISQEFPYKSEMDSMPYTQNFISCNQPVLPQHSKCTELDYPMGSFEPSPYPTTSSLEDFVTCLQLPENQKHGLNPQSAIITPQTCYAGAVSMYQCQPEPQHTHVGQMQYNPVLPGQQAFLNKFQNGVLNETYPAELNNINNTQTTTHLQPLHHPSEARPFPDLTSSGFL
MITF TRPM1 HTS: MITF TRPM1 promoter activation in melanoma cells. 0.75% of 300,000 active. activation, % at 12.5 µM. SK-MEL-5 TRPM1-promoter luciferase, 24 h; % of positive control, neutral wells = 0;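 active = mean activation of at least 80% with every replicate also reaching 80%; inconclusive = mean reaches 80% but some replicate falls short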;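 note: 0% = neutral control wells and 100% = parthenolide positive control wells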
Wnt bcat act: Wnt/beta-catenin pathway activation; Wnt/beta-catenin reporter cell assay, activator, plate reader; activation, % at 9.35 µM; 1.2% of 300,000 active; AID 743398; in the data active = activation above about 30%, passing the limit was not always enough; inconclusive = no clear call, values can overlap the other calls;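 note: 0% = neutral control wells and 100% = positive control wells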
The depositor's hits bear a star; u = inconclusive; x = no result given. An excerpt weighted towards active compounds, which were near 4.2% of everything screened.

SMILES	FXN GAA850 act	esBAF inh	AHR act	MITF TRPM1 HTS	Wnt bcat act
COc1ccc(OC)c2sc(NC(=O)c3ccc(S(=O)(=O)N(C)C)cc3)nc12	0	6	69*	15	-1
O=C(NC1=NCCS1)Nc1ccccc1	2	x	17	41	42*
CC(C)C(=O)Nc1ccc2c(c1)C(=O)N(C)[C@@H]1CC[C@@H](CC(=O)O)O[C@@H]1CO2	x	-3	x	x	x
Cc1noc(C)c1S(=O)(=O)Nc1ccc2c(c1)C(=O)N([C@@H](C)CO)C[C@@H](C)[C@H](CN(C)Cc1ccc(C(F)(F)F)cc1)OCCCC[C@@H](C)O2	x	12	x	x	x
O=C(CCN1CCCCC1)N[C@@H]1CC[C@@H](CCn2cc(-c3ccc(F)cc3)nn2)O[C@@H]1CO	x	-2	x	x	x
O=C(CNC(=O)c1ccc(Cl)cc1)NNC(=O)c1ccc(Br)cc1	0	-4	1	5	55*
CC(C)NC(=O)N(C)C[C@H]1Oc2ncc(-c3ccc(C(=O)N(C)C)cc3)cc2C(=O)N([C@H](C)CO)C[C@@H]1C	x	-3	x	x	x
Cc1c(C(=O)Nc2ccccn2)oc2c(Cl)cccc12	3	37	74*	-12	-1
Cc1ccc2nc(-c3ccccc3)c(Cc3cccc(Cl)c3)n2c1	x	u	x	x	41*
COc1cccc([C@@H]2Oc3ccc(OC)cc3C(=O)[C@H]2OC(=O)NCc2ccc3c(c2)OCO3)c1	x	x	54*	x	x
CN1CCN(C(=O)C[C@@H]2C[C@@H]3c4cc(NC(=O)Nc5ccccc5F)ccc4O[C@@H]3[C@@H](CO)O2)CC1	x	0	x	x	x
C(=N\Nc1nc2ccccc2s1)/c1cccs1	4	32	76*	36	x
C[C@@H]1CN([C@@H](C)CO)C(=O)c2cc(NC(=O)Cn3cnnn3)ccc2O[C@@H]1CN(C)Cc1ccc(C(=O)O)cc1	x	-9	x	x	x
Cc1c(C2(O)CCCCC2)[nH]c2ccccc12	x	x	x	x	-1
CCCN1[C@@H]2c3ccc(C4=CCCCC4)c(=O)n3C[C@H]1[C@H](CO)[C@H]2C(=O)N1CCOCC1	x	-8	x	x	x
Cc1noc(C)c1NC(=O)Nc1cccc2c1O[C@H](CN(C)C(=O)NC1CCCCC1)[C@@H](C)CN([C@@H](C)CO)C2=O	x	1	x	x	x
O=C(Nc1cccnc1Cl)c1ccc(Cl)cc1	3	u	7	49	10
CC(C)C[C@@H](CSc1ccc(Br)cc1)N1CCN(C)CCC1=O	4	44*	9	81*	12
Oc1cccc(/C=C/c2ccc3cccc(O)c3n2)c1	4	5	70*	12	40*
CCc1ccccc1NC(=O)c1cccc(NC(=O)/C=C/c2ccco2)c1	2	x	1	2	110*
COc1ccc(NC(=O)c2ccc3snnc3c2)cc1	6	56*	16	62	x
CC(=O)N(C)C[C@H]1Oc2ncc(C#Cc3ccc(F)cc3)cc2C(=O)N([C@@H](C)CO)C[C@H]1C	x	1	x	x	x
CC(CC(=O)Nc1nc2ccccc2[nH]1)c1ccccc1 (stereo not given)	5	70*	10	60	2
Cc1sc2nc(CSc3ccc([N+](=O)[O-])cc3)[nH]c(=O)c2c1C	x	x	47*	x	x
CNc1nc(-c2ccc3c(c2)CCN3C(=O)c2ccccc2C)cs1	-5	x	17	149*	6
SMILES	FXN GAA850 act	esBAF inh	AHR act	MITF TRPM1 HTS	Wnt bcat act
COc1cc(N=Nc2ccc(C(=O)N(C)C)cc2)c(C)cc1N	1	58*	x	2	-3
CCCOc1c(Br)cc(C2C3=C(CCCC3=O)N(C)C3=C2C(=O)CCC3)cc1OC	0	x	4	14	-4
Cc1cc(C)nc(N/N=C/c2cn[nH]c2-c2ccccc2)n1	-1	-2	67*	-8	8
Cc1cccc(-n2c(SCC(=O)NCc3ccc4c(c3)OCO4)nc3ccccc3c2=O)c1	3	x	14	4	1
CCc1ccc(NC(=O)C(=S)NC2CCCCC2)cc1	8	30	-3	119*	-4
O=C(COc1ccccc1)Nc1cccc(-c2nc3ccccc3[nH]2)c1	3	x	79*	13	x
O=C(NC(=S)Nc1ccccn1)c1ccc([N+](=O)[O-])cc1	2	77*	5	78	x
COc1ccc(/C=N/Nc2ncnc3c2[nH]c2ccc(C)cc23)c(OC)c1OC	6	x	63*	x	-2
Cc1ccc(/C=C/c2nnc(-c3cccc(C)c3)o2)cc1	-2	53*	2	7	17
Cc1ccc(-c2nc3ccccc3nc2Cl)cc1	3	x	1	13	20
O=C1Nc2ccc(Br)cc2C1Cc1ccccc1F (stereo not given)	1	2	57*	x	-1
CN1C(=O)/C(=C2\SC(=S)N(CCCCCC(=O)O)C2=O)c2ccccc21	-1	-5	3	-10	4
O=C(Nc1ccc2nc(C3CC3)n(Cc3ccccc3)c(=O)c2c1)C1CC1	2	67*	7	115*	24
COc1ccc(C(=O)Nc2ccc3c4c(cccc24)CC3)cc1	6	x	-2	87*	15
CS(=O)(=O)N1CCc2cc(C(=O)Nc3ccc(Cl)cc3)ccc21	3	63*	-2	x	8
O=C(C[C@@H]1C[C@H]2c3cc(NC(=O)NC4CCCC4)ccc3O[C@H]2[C@H](CO)O1)NCc1ccc(Cl)cc1	x	0	x	x	x
Cc1ccc(CN2CCN(Cc3ccccc3)C(CCO)C2)s1 (stereo not given)	1	x	2	-3	-2
O=C(NC(=O)c1ccccc1)Nc1ccc(Cl)cn1	2	-6	14	53	35*
COc1ccc(NC(=O)c2oc3cc(C)c(C)cc3c2C)c(OC)c1	-1	-3	34	2	-1
Cc1ccc(NC(=O)c2ccc3nccnc3c2)c(C)c1	2	35	-5	99*	8
c1cnc2cc(-c3ccsc3)ncc2c1	3	22	-8	42	27
S=C(Nc1ccc2c(c1)OCO2)Nc1ccc2c(c1)OCO2	2	51*	68*	31	5
COc1ccc(NC(=O)N2CCc3ccccc3C2)cc1	7	39	x	14	1
CCSC1=N/C(=C\C=C2/Oc3ccccc3N2CC)C(=O)S1	2	13	75*	8	2
O=c1[nH]cnc2c1sc1nc3c(c(-c4ccc(Cl)cc4)c12)CCC3	2	-6	-2	x	-2
SMILES	FXN GAA850 act	esBAF inh	AHR act	MITF TRPM1 HTS	Wnt bcat act
O=C(Nc1cccc2ccccc12)c1ccc(OC(=S)N2CCOCC2)cc1	-5	45*	-2	42	15
CCOc1ncccc1C(=O)NNC(=O)c1ccccc1-n1cccc1	3	x	61*	7	-1
CC(C)(C)Nc1nc(-c2ccc3c(c2)CCN3C(=O)C2CC2)cs1	6	95*	-7	x	u
C[C@H](NC(=O)c1cc2cc(Cl)ccc2n1C)C(=O)N1CCC(C(=O)O)CC1	1	7	x	1	7
O=C(/C=C/c1cccc2ccccc12)c1ccncc1	-1	x	8	-7	x
O=c1[nH]c(S)c(/C=C2\C=Nc3ccccc32)s1	0	x	57*	x	3
C/C(=N/Nc1ccc([N+](=O)[O-])cc1)c1c[nH]c2ccccc12	4	58*	x	x	-3
Nc1nc(NCC2CCCO2)nc(Nc2ccc(Cl)cc2)c1[N+](=O)[O-] (stereo not given)	0	x	68*	x	-5
Cc1noc(C)c1-c1ccc(C(=O)Nc2ccccc2)c2occc12	4	57*	x	x	-1
Cc1ccc(C(=O)/C=C\C(=O)c2ccc(C)cc2)cc1	4	x	0	3	1
